# Laboratory results: PubChem BioAssay (Tox21)
# Results filed as inconclusive are left out. A call without a number means that no potency is given here. Activity calls are given as the source filed them. Unless noted, the call rests on the fitted dose curve; in most records, active means well fitted curve in the direction sought with a large enough effect in the repeat runs; inconclusive means weak or mixed curves; inactive means no such curve, though single readings can be large; an effect the other way counts as inactive or inconclusive.
# Key:
# [1] = qHTS assay to identify small molecule antagonists of the glucocorticoid receptor (GR) signaling pathway - cell viability counter screen (AID 720693); further: nearly all actives have a fitted effect of over 55% in size; further: potency means the concentration at half of the fitted maximal effect
# [2] = qHTS assay for identifying genotoxic compounds that show differential cytotoxicity against isogenic chicken DT40 cell lines with known DNA damage response pathways - wild type cell line (AID 743012); further: nearly all actives have a fitted effect of over 60% in size; further: potency means the concentration at half of the fitted maximal effect
# Outline: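 Wild type DT40, 300 cells/well, ~0.5 h settle at 37 C/5% CO2; compounds in DMSO added by pintool; 40 h at 37 C/5% CO2; CellTiter-Glo, 30 min RT; luminescence.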
# [3] = qHTS assay for identifying genotoxic compounds that show differential cytotoxicity against isogenic chicken DT40 cell lines with known DNA damage response pathways - Rad54/Ku70 mutant cell line (AID 743015); further: nearly all actives have a fitted effect of over 60% in size; further: potency means the concentration at half of the fitted maximal effect
# [4] = qHTS assay to identify small molecule antagonists of the androgen receptor (AR) signaling pathway - cell viability counter screen (AID 743033; further: nearly all actives have a fitted effect of over 45% in size)
# [5] = qHTS assay to identify small molecule antagonists of the androgen receptor (AR) signaling pathway using the MDA cell line - cell viability counter screen (AID 743041; further: nearly all actives have a fitted effect of over 45% in size; further: potency means the concentration at half of the fitted maximal effect)
# Outline: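 MDA-kb2 AR-luc cells (MMTV-luciferase, AR/GR responsive) treated with compounds plus R1881 agonist for 16 h at 37C. CellTiter-Fluor added at 15.5 h; fluorescence read after 30 min in the same wells.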
# [6] = qHTS assay to identify small molecule antagonists of the thyroid receptor (TR) signaling pathway (AID 743065); further: nearly all actives have a fitted effect of over 55% in size; further: potency means the concentration at half of the fitted maximal effect
# Outline: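 GH3.TRE-Luc rat pituitary cells (two TREs driving luciferase) were dosed with compound, then stimulated with 1 nM T3 (final) for 23.5 h at 37 C. ONE-Glo luminescence was the read-out, with CellTiter-Fluor fluorescence as the cytotoxicity counter-screen.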
# [7] = test system: thyroid hormone receptor (rat, GH3 cells); assay: qHTS assay to identify small molecule agonists of the thyroid receptor (TR) signaling pathway (AID 743066; calls by dose curve)
# [8] = qHTS assay to identify small molecule antagonists of the estrogen receptor alpha (ER-alpha) signaling pathway - cell viability counter screen (AID 743074; calls by dose curve;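 further: HEK293 cells carrying ER-alpha-UAS-bla reporter stimulated with 17beta-estradiol; nearly all actives have a fitted effect of over 45% in size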; further: potency means the concentration at half of the fitted maximal effect)
# [9] = qHTS assay to identify small molecule antagonists of the estrogen receptor alpha (ER-alpha) signaling pathway using the BG1 cell line - cell viability counter screen (AID 743081);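 further: compound given together with 17beta-estradiol as the ER stimulus; series mostly up to about 70 µM; nearly all actives have a fitted effect of over 45% in size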
# Aromatase (Homo sapiens) = Aromatase (Homo sapiens) (UniProt P11511); assay: qHTS assay to identify aromatase inhibitors (AID 743083); further: nearly all actives have a fitted effect of over 55% in size; further: potency means the concentration at half of the fitted maximal effect
# Aromatase (Homo sapiens), sequence (P11511 whole entry, looked up): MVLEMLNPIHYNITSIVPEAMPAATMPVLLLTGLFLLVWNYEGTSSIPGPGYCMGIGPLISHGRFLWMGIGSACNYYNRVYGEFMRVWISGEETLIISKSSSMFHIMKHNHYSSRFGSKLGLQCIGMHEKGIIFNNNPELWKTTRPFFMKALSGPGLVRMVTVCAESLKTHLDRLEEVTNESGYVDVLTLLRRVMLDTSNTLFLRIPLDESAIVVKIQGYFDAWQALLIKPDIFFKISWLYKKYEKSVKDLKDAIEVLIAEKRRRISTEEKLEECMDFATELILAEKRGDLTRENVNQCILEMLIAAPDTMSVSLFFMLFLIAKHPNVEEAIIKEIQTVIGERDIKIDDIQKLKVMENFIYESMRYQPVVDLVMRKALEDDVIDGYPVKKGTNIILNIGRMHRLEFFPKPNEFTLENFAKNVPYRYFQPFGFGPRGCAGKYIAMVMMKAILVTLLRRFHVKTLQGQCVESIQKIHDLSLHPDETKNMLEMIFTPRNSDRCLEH
# [10] = qHTS assay to identify small molecule antagonists of the thyroid receptor (TR) signaling pathway - cell viability counter screen (AID 743064); further: nearly all actives have a fitted effect of over 50% in size; further: potency means the concentration at half of the fitted maximal effect
# Outline: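 GH3.TRE-Luc cells, 4 h pre-plating; cpd + T3 1 nM final; 37 °C 23.5 h; CellTiter-Fluor 30 min; fluorescence read.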
# [11] = target: Estrogen receptor (Homo sapiens) (UniProt P03372); assay: qHTS assay to identify small molecule antagonists of the estrogen receptor alpha (ER-alpha) signaling pathway (AID 743069; active means well fitted curve in the direction sought with a large enough effect in the signal ratio in the repeat runs, not every such curve was filed as active; the % refers to the signal ratio)
# Estrogen receptor (Homo sapiens), sequence (P03372 whole entry, looked up): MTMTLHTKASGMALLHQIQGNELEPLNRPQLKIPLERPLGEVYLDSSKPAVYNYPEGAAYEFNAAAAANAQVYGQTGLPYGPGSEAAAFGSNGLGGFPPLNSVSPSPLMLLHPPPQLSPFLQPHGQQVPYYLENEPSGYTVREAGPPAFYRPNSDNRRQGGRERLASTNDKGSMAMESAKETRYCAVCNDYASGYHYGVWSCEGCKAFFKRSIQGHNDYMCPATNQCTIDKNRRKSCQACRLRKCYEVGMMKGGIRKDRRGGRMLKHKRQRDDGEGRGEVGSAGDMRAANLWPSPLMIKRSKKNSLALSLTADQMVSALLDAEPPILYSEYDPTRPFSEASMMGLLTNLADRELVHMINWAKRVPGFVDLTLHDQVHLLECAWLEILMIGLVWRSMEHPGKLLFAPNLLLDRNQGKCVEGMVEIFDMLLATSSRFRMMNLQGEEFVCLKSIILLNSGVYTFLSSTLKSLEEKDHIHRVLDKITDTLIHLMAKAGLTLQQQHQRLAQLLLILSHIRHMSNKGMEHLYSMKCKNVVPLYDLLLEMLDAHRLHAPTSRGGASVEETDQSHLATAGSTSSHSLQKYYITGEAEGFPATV
# Outline: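 HEK293 ER-alpha-UAS-bla GripTite cells, held overnight in 2% charcoal-stripped FBS, 5,000 cells/well, preincubated 4 h, then compound plus 17beta-estradiol for 18 h at 37C. Beta-lactamase read by LiveBLAzer B/G FRET substrate, 2 h at room temperature.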
# [12] = target: Estrogen receptor (Homo sapiens) (UniProt P03372); assay: qHTS assay to identify small molecule agonists of the estrogen receptor alpha (ER-alpha) signaling pathway (AID 743075; calls by dose curve)
# [13] = target: Estrogen receptor (Homo sapiens) (UniProt P03372); assay: qHTS assay to identify small molecule agonists of the estrogen receptor alpha (ER-alpha) signaling pathway using the BG1 cell line (AID 743079); further: nearly all actives have a fitted effect of over 20% in size; further: potency means the concentration at half of the fitted maximal effect
# [14] = qHTS assay to identify small molecule antagonists of the estrogen receptor alpha (ER-alpha) signaling pathway using the BG1 cell line (AID 743080; calls by dose curve;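 further: BG1 cells stimulated with 17beta-estradiol alongside compound; series mostly up to about 70 µM; nearly all actives have a fitted effect of over 25% in size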)
# Outline: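 BG1-Luc-4E2 cells (endogenous full-length ER-alpha, stable 4×ERE-luciferase) were starved 5 days in phenol-red-free medium with 10% charcoal-stripped FBS, plated 24 h, then given compound plus 17beta-estradiol for 21.5 h at 37 C; ONE-Glo luminescence read after 30 min.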
# [15] = target: Androgen receptor (Homo sapiens) (UniProt P10275); assay: qHTS assay to identify small molecule antagonists of the androgen receptor (AR) signaling pathway (AID 743035; active means well fitted inhibition curve with a large enough effect in the signal ratio in the repeat runs, not every such curve was filed as active; the % refers to the signal ratio; further: potency means the concentration at half of the fitted maximal effect)
# Androgen receptor (Homo sapiens), sequence (P10275 whole entry, looked up): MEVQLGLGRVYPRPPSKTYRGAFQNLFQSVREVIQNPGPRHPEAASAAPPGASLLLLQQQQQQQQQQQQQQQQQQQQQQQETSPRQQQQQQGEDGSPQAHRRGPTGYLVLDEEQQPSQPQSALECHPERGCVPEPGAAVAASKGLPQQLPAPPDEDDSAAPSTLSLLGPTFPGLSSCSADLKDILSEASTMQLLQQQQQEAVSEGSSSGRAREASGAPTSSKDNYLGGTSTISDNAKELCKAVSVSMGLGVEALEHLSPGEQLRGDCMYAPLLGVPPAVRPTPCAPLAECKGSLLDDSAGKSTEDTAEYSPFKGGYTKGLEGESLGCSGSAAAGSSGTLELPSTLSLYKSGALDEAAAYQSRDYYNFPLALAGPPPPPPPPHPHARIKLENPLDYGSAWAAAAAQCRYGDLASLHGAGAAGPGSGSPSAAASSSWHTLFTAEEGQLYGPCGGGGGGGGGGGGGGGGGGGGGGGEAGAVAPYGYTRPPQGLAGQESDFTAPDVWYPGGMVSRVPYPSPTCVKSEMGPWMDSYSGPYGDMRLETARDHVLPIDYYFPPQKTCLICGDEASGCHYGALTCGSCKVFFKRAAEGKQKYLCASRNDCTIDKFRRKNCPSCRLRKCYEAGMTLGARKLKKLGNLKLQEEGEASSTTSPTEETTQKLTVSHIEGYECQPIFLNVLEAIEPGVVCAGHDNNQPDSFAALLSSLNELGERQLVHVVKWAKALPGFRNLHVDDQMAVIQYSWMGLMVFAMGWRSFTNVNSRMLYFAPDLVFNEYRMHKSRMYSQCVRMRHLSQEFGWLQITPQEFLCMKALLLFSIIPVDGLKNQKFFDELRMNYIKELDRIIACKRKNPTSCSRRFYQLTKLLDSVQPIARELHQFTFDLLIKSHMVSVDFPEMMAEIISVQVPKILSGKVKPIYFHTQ
# Outline: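 Fluorescence from a beta-lactamase FRET substrate (LiveBLAzer B/G, 2 h, room temperature) measured inhibition of R1881-stimulated signaling in GeneBLAzer AR-UAS-bla HEK293 cells exposed to compound for 16 h at 37C.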
# [16] = target: Androgen receptor (Homo sapiens) (UniProt P10275); assay: qHTS assay to identify small molecule agonists of the androgen receptor (AR) signaling pathway using the MDA cell line (AID 743040; further: nearly all actives have a fitted effect of over 20% in size)
# Outline: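 MDA-kb2 breast carcinoma cells carrying MMTV-luciferase (responsive to AR and GR), plated 5 h then treated 16 h with compounds at 37C, 0% CO2. Read-out was ONE-Glo luminescence after 30 min at room temperature.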
# [17] = target: Androgen receptor (Homo sapiens) (UniProt P10275); assay: qHTS assay to identify small molecule antagonists of the androgen receptor (AR) signaling pathway using the MDA cell line (AID 743042; further: potency means the concentration at half of the fitted maximal effect; nearly all actives have a fitted effect of over 55% in size)
# Outline: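 MDA-kb2 breast carcinoma cells carrying MMTV-luciferase (AR/GR responsive) were co-treated with compounds and the agonist R1881 for 16 h at 37C. Inhibition read as ONE-Glo luminescence; CellTiter-Fluor fluorescence measured in parallel for cytotoxicity.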
Compound,Potency [1],Potency [2],Potency [3],Potency [4],Potency [5],Potency [6],Potency [7],Potency [8],Potency [9],Potency (Aromatase (Homo sapiens)),Potency [10],Potency [11],Potency [12],Potency [13],Potency [14],Potency [15],Potency [16],Potency [17]
CCc1cn([C@H]2C[C@H](O)[C@@H](CO)O2)c(=O)[nH]c1=O,inactive,inactive,inactive,inactive,inactive,inactive,inactive,inactive,inactive,inactive,,,,,,,,
CC(C)(COP(=O)(O)OP(=O)(O)OC[C@H]1O[C@@H](n2cnc3c(N)ncnc32)[C@H](O)[C@@H]1OP(=O)(O)O)C(O)C(=O)NCCC(=O)NCCS (some centres not stated),inactive,inactive,inactive,inactive,inactive,,inactive,inactive,inactive,inactive,inactive,inactive,inactive,26.6 µM (active),inactive,,,
CCCOC(=O)c1ccccc1O,inactive,inactive,inactive,inactive,inactive,inactive,inactive,inactive,,inactive,inactive,inactive,inactive,inactive,inactive,,,
CC(C)(C)c1ccc2c(S(=O)(=O)O)c(C(C)(C)C)ccc2c1,inactive,inactive,inactive,inactive,inactive,,inactive,inactive,inactive,inactive,inactive,inactive,inactive,inactive,inactive,,,
C=N[C@@H](C(=O)N[C@@H]1C(=O)N2[C@@H]1SC(C)(C)[C@@H]2C(=O)O)c1ccccc1,inactive,inactive,inactive,inactive,inactive,inactive,inactive,inactive,inactive,inactive,inactive,,,,,,,
Cc1cc(CC(C)CC(C)(C)C)n(O)c(=O)c1 (configuration not stated) (tested in a mixture with another compound),15.1 µM (active),11.9 µM (active),13.3 µM (active),inactive,,21.1 µM (active),,,inactive,13.3 µM (active),29.8 µM (active),,,,,,,
CO/N=C(\C(=O)N[C@@H]1C(=O)N2C(C(=O)[O-])=C(C[n+]3ccc(N)n3CCO)CS[C@H]12)c1csc(N)n1,inactive,inactive,inactive,inactive,inactive,,,inactive,inactive,inactive,inactive,,,,,,,
O=C(CCN1CCC(c2ccccc2)C1)c1ccc2c(c1)OCCO2 (configuration not stated),inactive,2.66 µM (active),4.22 µM (active),inactive,29.8 µM (active),26.6 µM (active),,inactive,inactive,,,inactive,inactive,inactive,inactive,,,
C=CC1=C(C(=O)O)N2C(=O)[C@@H](NC(=O)/C(=N/OCC(=O)O)c3csc(N)n3)[C@H]2SC1 (stereo in doubt),inactive,inactive,inactive,inactive,inactive,inactive,inactive,inactive,inactive,inactive,inactive,inactive,inactive,inactive,inactive,,,
COC(=O)C(CN)c1c[nH]c2ccc(OC)cc12 (configuration not stated),inactive,inactive,inactive,inactive,inactive,inactive,inactive,inactive,inactive,inactive,,inactive,inactive,inactive,inactive,,,
O=C(O)[C@H]1CN(C/C=C/P(=O)(O)O)CCN1,inactive,inactive,inactive,inactive,inactive,inactive,inactive,inactive,inactive,inactive,,,,,,,,
C=C1[C@@H]2CC[C@@H](C2)C1(C)C,inactive,inactive,inactive,inactive,,inactive,inactive,inactive,inactive,inactive,,inactive,inactive,29.8 µM (active),inactive,,,
C[C@@H]1C[C@H]2[C@@H]3C[C@H](F)C4=CC(=O)C=C[C@]4(C)[C@@]3(Cl)[C@@H](O)C[C@]2(C)[C@H]1C(=O)COC(=O)C(C)(C)C,inactive,inactive,inactive,inactive,inactive,inactive,inactive,inactive,inactive,inactive,inactive,,inactive,inactive,,,,
CCCCCCCCCCCCCCCCCCNC(=O)OC1CCN(C(=O)OC[C@H](COC(=O)N(Cc2cccc[n+]2CC)C(=O)c2ccccc2OC)OC)CC1,16.9 µM (active),5.31 µM (active),5.96 µM (active),,23.7 µM (active),13.3 µM (active),,23.9 µM (active),,21.1 µM (active),,,inactive,,,10.7 µM (active),inactive,13.3 µM (active)
CNC(=O)C[C@@H](N)C(=O)N[C@@H](C(=O)N[C@@H]1C(=O)N2[C@@H]1SC(C)(C)[C@@H]2C(=O)O)c1ccc(O)cc1,inactive,inactive,inactive,inactive,inactive,,,inactive,inactive,inactive,inactive,inactive,inactive,inactive,inactive,,,
C[S+](C)CCC(N)C(=O)O (configuration not stated),inactive,inactive,inactive,inactive,inactive,inactive,inactive,inactive,inactive,inactive,inactive,inactive,inactive,inactive,inactive,,,
CC(=O)Oc1cc(C(F)(F)F)ccc1C(=O)O,inactive,inactive,inactive,inactive,inactive,inactive,inactive,inactive,inactive,inactive,inactive,,,,,,,
NC(=O)[C@@H]1C[C@]2(NC(=O)NC2=O)c2cc(F)ccc2O1,inactive,inactive,inactive,inactive,inactive,inactive,inactive,inactive,inactive,inactive,inactive,inactive,inactive,inactive,inactive,,,
